This note sets out measurements from PubChem BioAssay AID602250 (The Scripps Research Institute Molecular Screening Center, 2012).

Each structure is given as a SMILES string. Screen size: about 360,000 compounds; about 2,200 (0.61%) were called active.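 How the source made its calls: active means inhibition above a per-plate cutoff, the plate's mean sample inhibition plus 3 SD (cut at about 24% in these data); inactive means the rest.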 For the sample, actives were picked, then their nearest neighbours and some compounds at random.

This test in a line: nonselective inhibitors of ATP calcium response in CHO-K1, primary screen, counter-screen for M1 antagonist project, cell-based, Fluo-8 calcium fluorescence, full deck, 1536-well (AID 602250).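 Further: 0% = DMSO plus EC80 ATP and 100% = DMSO alone without ATP.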 The following applies: CHO-K1 parental, ATP-induced calcium, Fluo-8 fluorescence; at 3 µM; hits give high values.
On to `Nc1nnc(SCC(=O)Nc2ccc3nc(SCC(=O)Nc4ccccc4)sc3c2)s1`, for which the inhibition is 30% (active).
Next, `Cc1cccc(C)c1Nc1nnc(SCC(=O)NCCCN2CCCC2=O)s1`: -7.35% (inactive); `Cc1cc(C)c2oc(C(=O)Nc3ccc(S(=O)(=O)Nc4nccc(C)n4)cc3)cc(=O)c2c1`: -10.7% (inactive); `CC(C)c1nc(SCC(=O)NC(=O)NC(C)(C)C)n[nH]1`: -2.13% (inactive).
With `O=C(c1ccc(F)cc1)N1CCC(n2nnc3ccccc32)CC1` the figure was 5.53% (inactive); with `COC(=O)Cc1c(O)ccn(Cc2cccc(C(F)(F)F)c2)c1=O`, -6.45% (inactive); with `Nc1c(C(=O)c2cccs2)sc2nsc(SCCN3CCCCC3)c12`, 47% (active).
`Cc1cccc2cc3c(N)c(C(=O)N4CCCc5ccccc54)sc3nc12`: the inhibition was 13.5% (inactive).
With `Cn1c(SCC(=O)NC2CCCCC2)nnc1-c1ccc(N)cc1` the figure was 3.52% (inactive).
Next, `CN(C)c1ccc(/C=C2\NC(=S)N(Cc3ccccc3)C2=O)cc1`: 53.4% (active); `O=C(c1ccccc1F)N(Cc1ccccc1)Cc1ccccc1`: -7.64% (inactive); `O=C(NCCN=C1NS(=O)(=O)c2ccccc21)c1ccc(S(=O)(=O)N2CCOCC2)cc1`: 2.91% (inactive).
Consider `CCCCNC(=O)CSc1nc2ccc(NC(=O)CSc3nnc(N)s3)cc2s1`, for which the inhibition was -6.75% (inactive).
On to `Cn1c(=O)c2c(SCC(=O)N3CCOCC3)nc(C3CC3)nc2n(C)c1=O`, for which the inhibition is -6.78% (inactive).
With `COc1cc(C(=O)NCCOC(=O)c2cccc(N(C)C)c2)cc(OC)c1OC` the figure was -4.91% (inactive); with `CC(C)Oc1ccc(CC(=O)NNC(=S)Nc2ccc(Br)cc2)cc1`, -8.93% (inactive); with `CS(=O)(=O)N1CCc2cc(C(=O)Nc3ccccc3Br)ccc21`, 25.4% (active).
On to `O=C(Cc1ccc(S(=O)(=O)N2CCOCC2)s1)N1CCN(c2ccc(C(F)(F)F)cc2[N+](=O)[O-])CC1`, for which the inhibition was 5.21% (inactive).
Next, `COc1ccc2c(c1)C=CC1(O2)N(CCO)c2ccccc2C1(C)C` (centres undefined): -4.71% (inactive); `O=C(CC(O)(C(F)(F)F)C(F)(F)F)Nc1ccc(Cl)c(Cl)c1`: 42.9% (active).
As for `Cc1ccccc1C1=NC(C(F)(F)F)(C(F)(F)F)c2c(n(-c3ccc(F)cc3)c(=O)[nH]c2=O)N1`, the inhibition was -9.81% (inactive).
As for `c1ccc(CCN2CN=C(Nc3nc4ccccc4o3)NC2)cc1`, the inhibition is -10.1% (inactive).
With `CCCCSc1[nH]c(=O)c(C(=O)OCC)cc1C#N` the figure was 5.2% (inactive); with `Cc1cccc(S(=O)(=O)N(C)C[C@@H]2OCc3cnnn3CCCC(=O)N([C@H](C)CO)C[C@@H]2C)c1`, 1.2% (inactive); with `CCCc1nc2ccccc2c(C(=O)OCc2nnc(-c3cc(OC)c(OC)c(OC)c3)o2)c1CC`, 1.5% (inactive).
In the case of `O=c1cc(CN2CCN(S(=O)(=O)/C=C/c3ccccc3)CC2)c2ccc(O)cc2o1`, the inhibition is 6.97% (inactive).
With `CCCCn1c(=S)[nH]c2cc(S(=O)(=O)N3CCCCC3)ccc21`, the inhibition is -12.6% (inactive).
With `CN1OC[C@@H]2CN(C(=O)c3cccc4ccccc34)[C@H](c3ccc(N4CCCCC4)cc3)C[C@@H]21`, the inhibition was 16.5% (inactive).
As to `CC(C)n1c(=O)[nH]c2cc(C(=O)Nc3ccccc3)ccc21`, the inhibition is 2.48% (inactive).
With `Cc1c(-c2ccccc2)cn2c1-c1ccc(C)n1CC2` the figure was 43.4% (active).
With `CCN(CC)CCN1C(=O)C2C(C(=O)Nc3ccc(Br)cc3)C3C=CC2(O3)C1C(=O)NC1CCCCC1` (centres undefined) the figure was -12.1% (inactive); with `CCNC(=S)NNC(=O)Cc1ccccc1`, 32.5% (active).
Next, `O=C1C(C=NCC2CCCO2)=C(O)c2ccccc21` (centres undefined): -5.68% (inactive); `CC(C)(C)n1nnnc1C(c1ccc2ncccc2c1)N1CCSCC1` (centres undefined): -9.5% (inactive); `CCS(=O)(=O)c1ccc(C(=O)NC)c(Cl)c1Cl`: -11.1% (inactive).
With `O=C(CSc1nnc2ccc(-c3ccncc3)nn12)N1CCCCC1`, the inhibition is -8.71% (inactive).
With `O=C(NCC1CCCO1)c1cc2c([nH]c3ccccc32)c(-c2ccc(F)cc2)n1` (centres undefined) the figure was 31.3% (active); with `O=C(c1ccc(S(=O)(=O)N2CCCC2)cc1)N1CCN(c2ccccc2F)CC1`, -8.35% (inactive).
As for `O=C(O)/C=C/c1ccc(S(=O)(=O)N2CCCCCC2)cc1`, the inhibition was -2.18% (inactive).
With `CCNC(=O)c1cccc(NC(=O)C2CC(=O)N(CCc3ccccc3)C2)c1` (centres undefined) the figure was -8.93% (inactive); with `Cc1ccc(-n2nc3c(=O)n(C(C)C(=O)NCc4ccc5c(c4)OCO5)nc(C)c3c2C)cc1` (centres undefined), -17.4% (inactive).
In the case of `C=CCSc1nsc(NC(=O)Nc2cccc(C(C)=O)c2)n1`, the inhibition was 24.7% (active).
In the case of `CC(C)OCCCNC(=O)c1ccc(C2SCC(=O)N2Cc2ccco2)cc1` (centres undefined), the inhibition was -4.67% (inactive).
Next, `CCOC(=O)COc1cc(OCC(=O)OCC)c2c(=O)cc(-c3ccccc3)oc2c1`: -13.4% (inactive).
Next, `CCc1nnc(NC(=O)CSCc2cc(=O)n3cc(C)sc3n2)s1`: -12.4% (inactive).
With `Cc1ccc(S(=O)(=O)N2CCC(=O)N([C@H](COCc3ccccc3)C(C)C)CC2)cc1` the figure was 41.5% (active); with `Cc1ccc(NC(=O)Nc2ccc3oc(C)nc3c2)cc1`, -8.85% (inactive); with `CC(=O)c1c(C)[nH]c(C(=O)COC(=O)CCOc2ccc(C)cc2)c1C`, 4.03% (inactive).
Consider `O=C(NCC(=O)N1CCN(c2ncc(C(F)(F)F)cc2Cl)CC1)c1ccc(Br)o1`, for which the inhibition is -11.5% (inactive).
With `COc1ccc(-c2nn(-c3ccccc3)cc2C(=O)Nc2nccs2)cc1OC` the figure was 33.9% (active); with `Cc1ccc(Cn2nnc3c(=O)[nH]c(C4CCN(S(=O)(=O)/C=C/c5ccccc5)CC4)nc32)cc1`, -19.1% (inactive); with `CC(C)CN(CC(C)C)CC(O)CN(c1ccccc1)S(=O)(=O)c1ccccc1[N+](=O)[O-]` (centres undefined), -22.2% (inactive).
Next, `Cc1nc(SCC(=O)NC2CCCC2)[nH]c(=O)c1C`: -8.77% (inactive); `O=C(Nc1cccc(Cl)c1)OCc1ccccn1`: 25.6% (active).
Next, `O=S(=O)(Nc1ccccc1)c1ccc(NS(=O)(=O)c2cccs2)cc1`: -3.36% (inactive); `CC1=C(C(=O)N(C)C)CC(CC(=O)NCCN2CCOCC2)C(=O)N1Cc1ccccc1` (centres undefined): -3.35% (inactive).
As for `CC(=O)C1=CCC(c2ccccc2)N(S(=O)(=O)c2ccc(C)cc2)C1` (centres undefined), the inhibition was -16.2% (inactive).
For `CCn1c(=S)[nH]c2cc(S(=O)(=O)N3CCOCC3)ccc21`, the inhibition is -3.41% (inactive).
With `CC(C)(C)OC(=O)C[C@@H]1C/C=C\C[C@@H](CC(=O)NCCO)C(=O)N[C@H](Cc2c[nH]c3ccccc23)COC1=O` the figure was -11.8% (inactive).
